The full data set covers some 7,900 targets. This sample favours those with a hit. About 0.6% of all pairs of compound and target were hits.
Assays:
Experiment in all cases: log2 fold change, soluble protein after heating vs DMSO (PISA); higher = thermal stabilisation; K562 cells, 10 uM, 30 min; active = over 0.2 and 3.5 SD of the protein, either way, in both replicates (recomputed)
bafetinib = compound: Cc1ccc(NC(=O)c2ccc(CN3CC[C@H](N(C)C)C3)c(C(F)(F)F)c2)cc1Nc1nccc(-c2cncnc2)n1 [bafetinib]
How it was run: (§1)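 Soluble protein was quantified by TMTpro 16plex LC-MS/MS after channel sums were equalised. It was obtained as the supernatant after 21,000xg for 90 min from pooled aliquots of K562 cells (2×10^6 cells/mL, 10 μM compound, 30 min) heated for 3 min across 48°C-58°C and extracted in PBS with 0.5% NP-40 at 4°C. Thermal stability values are relative to control samples and come from duplicates. They are given as log2 fold changes.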

[1] = compound: Cc1cccc(CC(=O)N2CCc3c2ccc(-c2cn(C)c4ncnc(N)c24)c3F)n1
How it was run: as §1

nilotinib = compound: Cc1cn(-c2cc(NC(=O)c3ccc(C)c(Nc4nccc(-c5cccnc5)n4)c3)cc(C(F)(F)F)c2)cn1 [nilotinib]
How it was run: as §1

[2] = compound: Cc1nc(Nc2n[nH]c3c2CN(C(=O)N[C@H](CN(C)C)c2ccccc2)C3(C)C)c2sccc2n1
How it was run: as §1

dasatinib = compound: Cc1nc(Nc2ncc(C(=O)Nc3c(C)cccc3Cl)s2)cc(N2CCN(CCO)CC2)n1 [dasatinib]
How it was run: as §1

[3] = compound: Cc1ncc(-c2ccnc(Nc3ccc(S(C)(=O)=O)cc3)n2)n1C(C)C
How it was run: as §1

[4] = compound: Cn1cc(-c2ccc3c(c2)CCN3C(=O)Cc2cccc(C(F)(F)F)c2)c2c(N)ncnc21
How it was run: as §1

[5] = compound: Cn1cc(-c2ccc3nnc(C(F)(F)c4ccc5ncccc5c4)n3n2)cn1
How it was run: as §1

tipifarnib = compound: Cn1cncc1[C@@](N)(c1ccc(Cl)cc1)c1ccc2c(c1)c(-c1cccc(Cl)c1)cc(=O)n2C [tipifarnib]
How it was run: as §1

mubritinib = compound: FC(F)(F)c1ccc(/C=C/c2nc(COc3ccc(CCCCn4ccnn4)cc3)co2)cc1 [mubritinib]
How it was run: as §1

[6] = compound: NC(=O)Nc1cc(-c2cccc(F)c2)sc1C(=O)N[C@H]1CCCNC1
How it was run: as §1

[7] = compound: NC(=O)c1cnc(N[C@@H]2CCCC[C@@H]2N)nc1Nc1cccc(-n2nccn2)c1
How it was run: as §1

[8] = compound: NC1(c2ccc(-c3nc4ccn5c(=O)[nH]nc5c4cc3-c3ccccc3)cc2)CCC1
How it was run: as §1

[9] = compound: NCC(=O)Nc1ccc(-n2nc(C(F)(F)F)cc2-c2ccc3c(ccc4ccccc43)c2)cc1
How it was run: as §1

entinostat = compound: Nc1ccccc1NC(=O)c1ccc(CNC(=O)OCc2cccnc2)cc1 [entinostat]
How it was run: as §1

vorinostat = compound: O=C(CCCCCCC(=O)Nc1ccccc1)NO [vorinostat]
How it was run: as §1

citarinostat = compound: O=C(CCCCCCNC(=O)c1cnc(N(c2ccccc2)c2ccccc2Cl)nc1)NO [citarinostat]
How it was run: as §1

silmitasertib = compound: O=C(O)c1ccc2c(c1)nc(Nc1cccc(Cl)c1)c1ccncc12 [silmitasertib]
How it was run: as §1

[10] = compound: O=C1NC(=O)C(c2cnc3ccccn23)=C1c1cn2c3c(cc(F)cc13)CN(C(=O)N1CCCCC1)CC2
How it was run: as §1

[11] = compound: c1cc(OCCN2CCCCC2)cc(-c2n[nH]c3ccc(-c4nnc[nH]4)cc23)c1
How it was run: as §1

Measured: log2 fold change

LUC7L3 (UniProt O95232)
Chain of UniProt O95232 (O95232 whole entry, looked up): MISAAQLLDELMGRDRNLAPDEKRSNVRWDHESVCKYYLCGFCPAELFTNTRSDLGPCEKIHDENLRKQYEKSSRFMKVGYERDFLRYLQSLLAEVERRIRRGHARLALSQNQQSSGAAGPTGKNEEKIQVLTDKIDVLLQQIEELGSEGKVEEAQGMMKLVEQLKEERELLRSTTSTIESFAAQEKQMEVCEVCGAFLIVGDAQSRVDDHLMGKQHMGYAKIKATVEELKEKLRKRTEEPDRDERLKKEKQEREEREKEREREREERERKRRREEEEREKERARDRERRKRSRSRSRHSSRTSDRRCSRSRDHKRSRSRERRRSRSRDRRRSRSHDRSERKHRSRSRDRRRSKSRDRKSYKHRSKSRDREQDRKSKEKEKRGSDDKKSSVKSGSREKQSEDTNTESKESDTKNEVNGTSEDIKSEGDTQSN
active: [2] -2.05
inactive: bafetinib 0.001 | [1] -0.001 | nilotinib 0.091 | dasatinib -0.037 | [3] 0.052 | [4] 0.007 | [5] -0.019 | tipifarnib 0.036 | mubritinib 0.02 | [6] -0.203 | [7] -0.017 | [8] 0.058 | [9] -0.076 | entinostat -0.051 | vorinostat -0.008 | citarinostat 0.083 | silmitasertib -0.156 | [10] 0.086 | [11] -0.086

KIF11 (UniProt P52732)
inactive: bafetinib 0.043 | [1] 0.044 | nilotinib -0.057 | [2] -0.031 | dasatinib -0.075 | [3] 0.088 | [4] -0.06 | [5] -0.002 | tipifarnib -0.078 | mubritinib -0.025 | [6] -0.096 | [7] -0.075 | [8] -0.001 | [9] -0.067 | entinostat 0.023 | vorinostat 0.099 | citarinostat -0.006 | silmitasertib 0.147 | [10] 0.182 | [11] -0.044

LMNA (UniProt P02545)
inactive: bafetinib -0.011 | [1] -0.025 | nilotinib 0.065 | [2] -0.116 | dasatinib 0.097 | [3] -0.179 | [4] -0.04 | [5] -0.043 | tipifarnib 0.064 | mubritinib -0.069 | [6] 0.205 | [7] -0.013 | [8] 0.024 | [9] 0.047 | entinostat -0.004 | vorinostat -0.026 | citarinostat 0.039 | silmitasertib 0.015 | [10] -0.075 | [11] -0.068

KNTC1 (UniProt P50748)
inactive: bafetinib -0.013 | [1] 0.043 | nilotinib -0.064 | [2] -0.026 | dasatinib -0.047 | [3] 0.042 | [4] -0.073 | [5] 0 | tipifarnib -0.108 | mubritinib 0.004 | [6] -0.037 | [7] -0.1 | [8] -0.193 | [9] -0.046 | entinostat 0.049 | vorinostat 0.029 | citarinostat 0.037 | silmitasertib 0.077 | [10] 0.013 | [11] -0.004

MFF (UniProt Q9GZY8)
Chain of UniProt Q9GZY8 (Q9GZY8 whole entry, looked up): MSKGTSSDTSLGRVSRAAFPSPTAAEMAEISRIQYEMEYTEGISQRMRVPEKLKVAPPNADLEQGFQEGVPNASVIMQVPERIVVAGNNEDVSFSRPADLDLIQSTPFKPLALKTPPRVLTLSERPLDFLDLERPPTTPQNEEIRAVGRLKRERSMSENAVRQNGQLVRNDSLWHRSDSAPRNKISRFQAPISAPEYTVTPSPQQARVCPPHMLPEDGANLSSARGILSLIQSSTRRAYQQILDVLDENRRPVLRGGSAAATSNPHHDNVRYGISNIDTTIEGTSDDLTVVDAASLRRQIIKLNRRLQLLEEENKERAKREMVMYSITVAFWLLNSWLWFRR
inactive: bafetinib -0.065 | [1] -0.049 | nilotinib -0.057 | [2] -0.073 | dasatinib 0.014 | [3] -0.017 | [4] -0.011 | [5] -0.05 | tipifarnib 0.073 | mubritinib 0.035 | [6] -0.098 | [8] -0.125 | [9] -0.102 | entinostat -0.015 | vorinostat 0.006 | citarinostat -0.007 | silmitasertib 0.04 | [10] -0.06 | [11] -0.135
active: [7] -0.224

LSR (UniProt Q86X29)
Chain of UniProt Q86X29 (Q86X29 whole entry, looked up): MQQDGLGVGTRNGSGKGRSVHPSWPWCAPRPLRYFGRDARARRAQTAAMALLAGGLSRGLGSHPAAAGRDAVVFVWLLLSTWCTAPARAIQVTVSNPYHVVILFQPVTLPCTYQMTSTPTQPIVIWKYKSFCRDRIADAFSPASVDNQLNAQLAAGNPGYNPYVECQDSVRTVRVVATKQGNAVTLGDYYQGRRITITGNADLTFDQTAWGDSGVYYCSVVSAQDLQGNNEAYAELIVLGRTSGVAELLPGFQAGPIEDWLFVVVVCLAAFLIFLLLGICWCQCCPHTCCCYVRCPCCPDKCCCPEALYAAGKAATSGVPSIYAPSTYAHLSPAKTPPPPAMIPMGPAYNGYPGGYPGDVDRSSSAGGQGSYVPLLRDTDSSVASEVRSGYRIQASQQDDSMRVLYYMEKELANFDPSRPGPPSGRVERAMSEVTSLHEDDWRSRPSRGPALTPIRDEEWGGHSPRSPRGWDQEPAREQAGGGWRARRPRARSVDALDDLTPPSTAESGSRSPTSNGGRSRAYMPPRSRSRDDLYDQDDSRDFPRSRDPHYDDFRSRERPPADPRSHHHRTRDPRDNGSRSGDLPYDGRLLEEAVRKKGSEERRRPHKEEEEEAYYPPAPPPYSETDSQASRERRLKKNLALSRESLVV
active: [2] -0.254
inactive: bafetinib 0.068 | [1] -0.057 | nilotinib 0.024 | dasatinib 0.003 | [3] 0.009 | [4] 0.072 | [5] 0.018 | tipifarnib 0.011 | mubritinib 0.01 | [6] -0.135 | [7] 0.066 | [8] 0.066 | [9] 0.039 | entinostat -0.054 | vorinostat -0.027 | citarinostat 0.006 | silmitasertib -0.036 | [10] 0.03 | [11] -0.012

MICOS13 (UniProt Q5XKP0)
Chain of UniProt Q5XKP0 (Q5XKP0 whole entry, looked up): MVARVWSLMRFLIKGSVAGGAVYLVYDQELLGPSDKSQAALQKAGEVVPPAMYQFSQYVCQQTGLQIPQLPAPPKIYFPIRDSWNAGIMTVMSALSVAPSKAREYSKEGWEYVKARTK
inactive: bafetinib -0.114 | [1] 0.014 | nilotinib -0.054 | [2] 0.025 | dasatinib -0.085 | [3] 0.001 | [4] 0.046 | [5] 0.056 | tipifarnib -0.111 | mubritinib 0.117 | [6] -0.018 | [7] -0.023 | [8] -0.119 | [9] 0.029 | entinostat 0.041 | vorinostat 0.018 | citarinostat 0.028 | silmitasertib -0.02 | [10] -0.106 | [11] 0.025

IPO9 (UniProt Q96P70)
Chain of UniProt Q96P70 (Q96P70 whole entry, looked up): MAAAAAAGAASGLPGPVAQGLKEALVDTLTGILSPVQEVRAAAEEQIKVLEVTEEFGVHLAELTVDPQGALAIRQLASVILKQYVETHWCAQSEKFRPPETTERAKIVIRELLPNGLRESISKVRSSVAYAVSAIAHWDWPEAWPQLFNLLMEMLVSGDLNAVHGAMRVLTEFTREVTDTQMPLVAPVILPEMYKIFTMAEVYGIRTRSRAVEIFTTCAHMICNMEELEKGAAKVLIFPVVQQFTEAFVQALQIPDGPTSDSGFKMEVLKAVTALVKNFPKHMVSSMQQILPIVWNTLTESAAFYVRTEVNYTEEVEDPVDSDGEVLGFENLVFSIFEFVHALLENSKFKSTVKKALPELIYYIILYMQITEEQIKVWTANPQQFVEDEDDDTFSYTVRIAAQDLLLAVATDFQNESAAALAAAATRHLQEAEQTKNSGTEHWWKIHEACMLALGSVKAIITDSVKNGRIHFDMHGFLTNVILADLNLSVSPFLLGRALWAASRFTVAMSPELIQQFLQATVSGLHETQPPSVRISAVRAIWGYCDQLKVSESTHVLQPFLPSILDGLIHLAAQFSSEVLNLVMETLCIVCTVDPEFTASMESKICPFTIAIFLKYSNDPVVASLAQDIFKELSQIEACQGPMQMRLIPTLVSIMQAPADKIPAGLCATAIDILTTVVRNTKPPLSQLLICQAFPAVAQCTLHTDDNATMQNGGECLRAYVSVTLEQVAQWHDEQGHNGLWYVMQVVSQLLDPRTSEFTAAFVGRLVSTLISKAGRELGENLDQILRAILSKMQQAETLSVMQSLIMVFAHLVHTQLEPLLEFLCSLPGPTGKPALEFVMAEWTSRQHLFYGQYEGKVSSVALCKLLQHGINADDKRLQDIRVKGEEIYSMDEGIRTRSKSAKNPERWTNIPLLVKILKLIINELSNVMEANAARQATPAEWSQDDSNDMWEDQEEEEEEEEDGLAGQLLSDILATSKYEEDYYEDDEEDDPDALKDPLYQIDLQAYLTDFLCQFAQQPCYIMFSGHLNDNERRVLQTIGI
inactive: bafetinib 0.019 | [1] 0.031 | nilotinib -0.016 | [2] -0.06 | dasatinib 0.04 | [3] 0.011 | [4] -0.069 | [5] -0.06 | tipifarnib -0.084 | mubritinib -0.005 | [6] 0.059 | [7] -0.072 | [8] -0.07 | [9] 0.003 | entinostat 0.022 | vorinostat 0.041 | citarinostat 0.061 | silmitasertib 0.164 | [10] 0.048 | [11] -0.035

ILF2 (UniProt Q12905)
inactive: bafetinib 0.093 | [1] -0.012 | nilotinib -0.011 | [2] 0.251 | dasatinib 0.121 | [3] 0.3 | [4] -0.151 | [5] -0.084 | tipifarnib 0.006 | mubritinib -0.071 | [6] -0.02 | [7] 0.024 | [8] 0.121 | [9] 0.109 | entinostat -0.049 | vorinostat -0.059 | citarinostat -0.037 | silmitasertib 0.13 | [10] 0.378 | [11] -0.18

IRF3 (UniProt Q14653)
Chain of UniProt Q14653 (Q14653 whole entry, looked up): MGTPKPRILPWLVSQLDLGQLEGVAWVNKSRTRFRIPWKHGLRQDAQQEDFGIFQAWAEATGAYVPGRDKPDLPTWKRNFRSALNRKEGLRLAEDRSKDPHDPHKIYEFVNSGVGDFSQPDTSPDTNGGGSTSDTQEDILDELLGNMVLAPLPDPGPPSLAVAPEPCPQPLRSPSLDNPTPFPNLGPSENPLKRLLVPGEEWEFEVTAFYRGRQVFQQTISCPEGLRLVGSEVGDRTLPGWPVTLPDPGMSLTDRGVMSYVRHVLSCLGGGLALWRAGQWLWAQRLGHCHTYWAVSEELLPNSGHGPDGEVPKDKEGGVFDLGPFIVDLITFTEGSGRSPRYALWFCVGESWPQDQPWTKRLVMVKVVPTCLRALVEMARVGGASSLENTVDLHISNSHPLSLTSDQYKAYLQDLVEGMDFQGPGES
active: [6] 0.221
inactive: bafetinib 0.033 | [1] 0.023 | nilotinib 0.066 | [2] -0.191 | dasatinib -0.1 | [3] -0.04 | [4] 0.106 | [5] 0.005 | tipifarnib -0.023 | mubritinib 0.039 | [7] -0.021 | [8] -0.021 | [9] -0.022 | entinostat -0.078 | vorinostat 0.06 | citarinostat 0.028 | silmitasertib -0.044 | [10] -0.047 | [11] -0.028

LARP1 (UniProt Q6PKG0)
inactive: bafetinib 0.049 | [1] 0.024 | nilotinib -0.063 | [2] -0.014 | dasatinib 0.014 | [3] -0.028 | [4] -0.067 | [5] -0.043 | tipifarnib 0.047 | mubritinib -0.011 | [6] -0.064 | [7] 0.002 | [8] 0.051 | [9] -0.04 | entinostat 0.02 | vorinostat 0.043 | citarinostat -0.025 | silmitasertib 0.028 | [10] 0.113 | [11] -0.133

MIER1 isoform 12 (UniProt Q8N108)
Chain of UniProt Q8N108 (Q8N108 whole entry, looked up): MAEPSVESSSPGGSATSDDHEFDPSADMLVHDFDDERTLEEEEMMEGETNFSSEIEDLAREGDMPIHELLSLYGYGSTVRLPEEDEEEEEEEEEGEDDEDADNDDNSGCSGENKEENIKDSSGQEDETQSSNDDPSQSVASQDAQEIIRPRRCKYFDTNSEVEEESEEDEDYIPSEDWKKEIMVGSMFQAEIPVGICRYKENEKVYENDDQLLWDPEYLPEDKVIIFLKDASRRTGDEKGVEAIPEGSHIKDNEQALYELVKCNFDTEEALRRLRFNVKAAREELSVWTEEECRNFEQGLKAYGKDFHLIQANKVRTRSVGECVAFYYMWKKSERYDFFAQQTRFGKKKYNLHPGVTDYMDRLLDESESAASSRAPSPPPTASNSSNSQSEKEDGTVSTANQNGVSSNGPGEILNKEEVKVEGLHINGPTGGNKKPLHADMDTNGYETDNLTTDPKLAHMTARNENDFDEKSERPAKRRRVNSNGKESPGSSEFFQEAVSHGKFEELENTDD
active: entinostat 0.292 | vorinostat 0.28 | citarinostat 0.273
inactive: bafetinib -0.016 | [1] 0.031 | nilotinib 0.012 | [2] -0.083 | dasatinib -0.028 | [3] -0.061 | [4] 0.056 | [5] -0.041 | tipifarnib -0.004 | mubritinib 0.052 | [6] -0.026 | [7] -0.03 | [8] -0.074 | [9] -0.025 | silmitasertib -0.017 | [10] -0.066 | [11] -0.061

MAGEC2 (UniProt Q9UBF1)
Chain of UniProt Q9UBF1 (Q9UBF1 whole entry, looked up): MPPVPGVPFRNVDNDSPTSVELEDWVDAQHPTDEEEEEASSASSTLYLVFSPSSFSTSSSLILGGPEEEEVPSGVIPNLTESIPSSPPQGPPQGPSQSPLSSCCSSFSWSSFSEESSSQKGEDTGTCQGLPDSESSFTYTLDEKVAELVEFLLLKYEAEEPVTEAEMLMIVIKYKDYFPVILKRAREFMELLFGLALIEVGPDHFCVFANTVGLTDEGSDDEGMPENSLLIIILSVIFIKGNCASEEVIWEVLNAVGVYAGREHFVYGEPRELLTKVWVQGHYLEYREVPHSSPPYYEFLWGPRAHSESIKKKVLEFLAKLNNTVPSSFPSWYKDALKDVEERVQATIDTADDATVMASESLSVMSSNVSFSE
inactive: bafetinib -0.024 | [1] -0.065 | nilotinib -0.02 | [2] 0.021 | dasatinib 0.059 | [3] 0 | [4] -0.056 | [5] -0.07 | tipifarnib -0.02 | mubritinib -0.015 | [6] 0.013 | [7] -0.037 | [8] -0.021 | [9] -0.004 | entinostat -0.009 | vorinostat 0.032 | citarinostat 0.029 | silmitasertib 0.057 | [10] 0.089 | [11] -0.09

KLHL18 (UniProt O94889)
inactive: bafetinib 0.027 | [1] -0.252 | nilotinib 0.005 | [2] -0.021 | dasatinib -0.187 | [3] 0.025 | [4] 0.061 | [5] -0.027 | tipifarnib 0.044 | mubritinib -0.017 | [6] 0.132 | [7] -0.034 | [8] -0.145 | [9] -0.123 | entinostat -0.045 | vorinostat 0.137 | citarinostat 0.123 | silmitasertib -0.029 | [10] -0.014 | [11] -0.022

KLHDC4 (UniProt Q8TBB5)
inactive: bafetinib 0.012 | [1] -0.018 | nilotinib 0 | [2] -0.067 | dasatinib 0.107 | [3] 0.156 | [4] -0.175 | [5] -0.23 | tipifarnib 0.106 | mubritinib -0.333 | [6] 0.013 | [7] -0.006 | [8] 0.224 | [9] -0.105 | entinostat -0.055 | vorinostat -0.014 | citarinostat 0.042 | silmitasertib -0.003 | [10] 0.125 | [11] -0.036

IPO7 (UniProt O95373)
Chain of UniProt O95373 (O95373 whole entry, looked up): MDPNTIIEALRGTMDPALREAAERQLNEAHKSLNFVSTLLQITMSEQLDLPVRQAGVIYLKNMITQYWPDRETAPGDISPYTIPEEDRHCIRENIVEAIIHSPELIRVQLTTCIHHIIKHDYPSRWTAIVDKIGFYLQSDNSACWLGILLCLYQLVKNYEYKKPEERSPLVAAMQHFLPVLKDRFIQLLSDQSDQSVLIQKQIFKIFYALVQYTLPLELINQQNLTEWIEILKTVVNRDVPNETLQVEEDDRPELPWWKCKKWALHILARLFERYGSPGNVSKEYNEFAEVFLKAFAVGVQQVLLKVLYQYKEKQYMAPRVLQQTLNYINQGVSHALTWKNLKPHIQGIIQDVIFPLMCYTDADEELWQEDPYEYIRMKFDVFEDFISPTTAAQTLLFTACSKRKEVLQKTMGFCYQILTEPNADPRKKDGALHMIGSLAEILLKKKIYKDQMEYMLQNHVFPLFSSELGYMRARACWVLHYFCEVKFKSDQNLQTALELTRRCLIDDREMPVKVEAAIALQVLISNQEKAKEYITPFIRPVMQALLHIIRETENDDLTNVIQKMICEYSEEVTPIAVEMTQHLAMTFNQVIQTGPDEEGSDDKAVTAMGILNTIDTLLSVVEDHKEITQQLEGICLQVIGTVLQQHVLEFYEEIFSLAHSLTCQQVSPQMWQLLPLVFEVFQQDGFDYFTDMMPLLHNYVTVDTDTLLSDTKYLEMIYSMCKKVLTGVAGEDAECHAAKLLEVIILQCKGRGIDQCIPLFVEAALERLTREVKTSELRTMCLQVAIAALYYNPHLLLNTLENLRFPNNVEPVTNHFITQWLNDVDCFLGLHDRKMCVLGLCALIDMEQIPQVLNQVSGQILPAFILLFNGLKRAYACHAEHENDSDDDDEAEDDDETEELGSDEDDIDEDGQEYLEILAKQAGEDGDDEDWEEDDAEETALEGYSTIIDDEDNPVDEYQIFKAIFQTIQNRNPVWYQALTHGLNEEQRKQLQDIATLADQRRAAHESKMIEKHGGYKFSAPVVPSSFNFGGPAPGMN
inactive: bafetinib -0.018 | [1] 0.035 | nilotinib -0.058 | [2] -0.044 | dasatinib -0.074 | [3] -0.091 | [4] -0.018 | [5] 0.008 | tipifarnib -0.126 | mubritinib 0.079 | [6] 0.024 | [7] -0.099 | [8] -0.145 | [9] -0.069 | entinostat 0.036 | vorinostat 0.055 | citarinostat 0.056 | silmitasertib 0.015 | [10] -0.004 | [11] -0.09

— the supplement of paper PMC10849652
